Assay results taken from PubChem BioAssay AID1159580 (chemical genetic matrix, 2015).
The campaign covered roughly 5,500 compounds. About 2,000 (36%) were called active. Roughly 18% stayed inconclusive and do not appear here. Rule as the data show it: active = normalized growth mostly below about 0.91 (no sharp cut-off); inconclusive = no clear call, values can overlap the other calls; inactive = mostly above about 0.92. The list shows a part of the results.

Assay: chemical genetic growth profiling, strain panel (AID 1159580);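 also: tested at 20 µM; growth read once vehicle control cultures reached saturation at 30 °C; 1 = growth at the plate median or of vehicle wells; lower values mean less growth of the strain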
Details: S. cerevisiae deletion strains, growth OD

Measured: normalized growth

CC1=C(/C=C/C(C)=C/C=C/C(C)=C/C(=O)Nc2ccc(O)cc2)C(C)(C)CCC1
inactive: locus YAL013W, strain DEP1, stronger effect = lower value 0.99 | locus YAL040C, strain CLN3, stronger effect = lower value 1.09 | locus YCL061C, strain MRC1 (second series), stronger effect = lower value 0.995 | locus YDR150W, strain NUM1, stronger effect = lower value 1.01 | locus YDR363W, strain ESC2, stronger effect = lower value 0.968 | locus YER002W, strain NOP16, stronger effect = lower value 1.02 | locus YGR078C, strain PAC10, stronger effect = lower value 1.02 | locus YMR263W, strain SAP30, stronger effect = lower value 0.994 | locus YMR307W, strain GAS1, stronger effect = lower value 0.989 | locus YNL128W, strain TEP1, stronger effect = lower value 1.02 | locus YNL175C, strain NOP13, stronger effect = lower value 1.02 | locus YNL197C, strain WHI3, stronger effect = lower value 1.01 | locus YNL224C, strain SQS1, stronger effect = lower value 0.998 | locus YNL322C, strain KRE1, stronger effect = lower value 0.993 | locus YOR083W, strain WHI5 (second series), stronger effect = lower value 0.952
